This is a sample that favours compounds with a hit; in the whole collection about 1.9% have one here.
EBNA-1 inhibitor: EBNA-1 DNA-binding inhibitors, primary screen, biochemical, fluorescence polarization; 300,000 compounds, 0.34% hits; AID 1950, 2009; inhibition, % at 14.8 µM; in the data active = inhibition above about 28%
ZTA DNA inh: blocks Epstein-Barr virus ZTA, an EBNA-1 counter-screen | ZTA-DNA binding, fluorescence polarization | inhibition, % at 11 µM | P03206 | 320,000 compounds, 0.15% hits; in the data active = inhibition above about 33%
Target sequence (P03206 whole entry, looked up): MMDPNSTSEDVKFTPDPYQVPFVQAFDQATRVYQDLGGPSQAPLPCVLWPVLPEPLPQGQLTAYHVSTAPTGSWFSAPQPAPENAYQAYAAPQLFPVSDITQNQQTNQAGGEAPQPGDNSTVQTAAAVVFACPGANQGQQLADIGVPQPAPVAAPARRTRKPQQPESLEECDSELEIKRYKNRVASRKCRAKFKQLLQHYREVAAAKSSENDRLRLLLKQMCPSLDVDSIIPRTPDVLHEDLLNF
aDG glyco up: activators of alpha-DG glycosylation, primary screen, uHTS, Pro5-aDG cells, AlphaScreen | alpha-DG glycosylation AlphaScreen (IIH6); 0% Pro5, 100% B10-LARGE cell signal | activation, % at 10 µM | 360,000 compounds, 0.22% hits | AID 624168, 2012;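 active = activation of at least 8% versus controls, or a plate z-score of at least 8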;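 note: Pro5 are CHO cells carrying HIG-tagged alpha-DG that lacks glycosylation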
PG9 Ab binder: binders of HIV-1 gp120 antibody PG9, primary screen, biochemical, TR-FRET. HIV-1 gp120 / PG9 antibody interaction. TR-FRET gp120-PG9 antibody binding. inhibition, % at 6.7 µM. 360,000 compounds, 0.43% hits. AID 624416, 2012; in the data active = inhibition above about 8.5%
NCF1 inh: p47phox/p22phox peptide binding inhibitors, primary screen, biochemical, uHTS, NADPH oxidase regulatory subunit; Neutrophil cytosol factor 1 (Homo sapiens), P14598; fluorescence polarization, 2 h; inhibition, % at 24.7 µM; 220,000 compounds, 0.53% hits;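 active = inhibition above about 30%, limit read from the data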;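 note: 0% = p47phox with labelled peptide and 100% = labelled peptide alone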
Target sequence (P14598 whole entry, looked up): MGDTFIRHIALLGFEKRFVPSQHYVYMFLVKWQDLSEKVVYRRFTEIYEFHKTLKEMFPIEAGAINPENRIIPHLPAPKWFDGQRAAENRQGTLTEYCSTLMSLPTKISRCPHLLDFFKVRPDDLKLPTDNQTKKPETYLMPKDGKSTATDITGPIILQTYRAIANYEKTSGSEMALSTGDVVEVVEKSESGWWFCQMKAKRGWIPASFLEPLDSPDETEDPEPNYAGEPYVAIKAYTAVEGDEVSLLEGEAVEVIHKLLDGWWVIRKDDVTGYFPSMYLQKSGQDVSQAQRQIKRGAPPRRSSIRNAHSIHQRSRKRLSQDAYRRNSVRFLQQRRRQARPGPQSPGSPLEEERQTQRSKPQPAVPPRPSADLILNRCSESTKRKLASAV
Rev-erbA mod: modulators of Rev-erb alpha DNA binding, primary screen, biochemical, FITC-DNA, fluorescence polarization, uHTS. Rev-erbα–FITC-DNA binding, 90 min. activity, % at 10 µM. 370,000 compounds, 0.79% hits. AID 1259318, 2017;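 active = activity above about 14%, limit read from the data; passing the limit was not always enough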;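 note: 0% = DMSO wells with 35 nM protein and 100% = DMSO wells with 750 nM protein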
NR1D1 mod conf: modulators of Rev-erb alpha DNA binding, confirmation, biochemical, FITC-DNA, fluorescence polarization, single point. 3,000 compounds, 61% hits. 90 min. shares compounds with Rev-erbA mod. activation, % at 25 µM;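 active = activation at or above a set limit, or at least 3 SD above the negative control mean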;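 note: 0% = 35 nM protein with DMSO and 100% = 750 nM protein high control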
RORg counter: modulation of RORgamma DNA binding, dose response, counter-screen for Rev-erb alpha modulator project, biochemical, fluorescence polarization, FITC-DNA. 910 compounds, 8% hits. shares compounds with Rev-erbA mod. purified RORgamma protein-FITC-DNA binding. IC50, µM;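 active = Compounds whose fitted half-maximal concentration for disrupting protein-DNA binding is below 10 micromolar; the record names Rev-erb in its text, so the target is in doubt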
Numbers without * were called inactive; i = inactive; nt = no result given.

SMILES	EBNA-1 inhibitor	ZTA DNA inh	aDG glyco up	PG9 Ab binder	NCF1 inh	Rev-erbA mod	NR1D1 mod conf	others
COc1ccc(C(=O)Nc2ccc3c(c2)C(=O)N(C)[C@H]2CC[C@H](CC(=O)NCC4CC4)O[C@@H]2CO3)cc1	nt	nt	nt	nt	nt	30*	18*
CC(C)c1nc2sc3c(NCc4ccccc4)ncnc3c2c2c1COC(C)(C)C2	0	-10	0	0	-6	24*	10
NS(=O)(=O)c1ccc(CCNc2nc3c(-c4cccc(F)c4)nnn3c3ccccc23)cc1	1	1	0	-1	-15	82*	83*	RORg counter=>40
CCOC(=O)CC(NC(=O)Cc1ccccc1)c1ccccc1Cl (stereo not given)	4	-19	0	0	-14	0	nt
COc1ccc(C(=O)OCCCN(C)C2CN(Cc3cn(Cc4ccccc4Cl)nn3)S(=O)(=O)C2)cc1OC (stereo not given)	nt	nt	nt	nt	nt	-3	nt
C=CCNc1nc(-c2c(C)nc3sccn23)cs1	-11	-13	0	-5	-5	-1	nt
Cc1cccc(CCNc2nc3ccccc3n3nnnc23)c1	-9	6	0	0	-74	44*	15
CCOc1ccc(NC(=O)CCSc2ccc(C)cc2)cc1	4	-36	0	0	-11	1	nt
COc1ccc(-c2ccc(-c3noc(-c4ccccc4C)n3)c(OC)n2)cc1	3	17	0	2	-129	40*	11
O=C1c2ccccc2C(=O)c2c1ccc1c(=O)n(-c3ccccc3)[nH]c21	1	1	1	-6	-5	-3	nt
Cc1ccc2[nH]cc(/C=C/c3cc[n+](C)cc3)c2c1	nt	nt	0	-21	nt	232*	142*	RORg counter=>40
CCN(c1ccccc1C)S(=O)(=O)c1cc2c3c(c1)CCN3C(=O)CC2	2	5	0	-1	nt	-1	nt
COc1cc(C(C)=O)ccc1OCCCN1CCC(c2noc3cc(F)ccc23)CC1	nt	nt	nt	nt	nt	-1	nt
CCCn1c(/C=C/c2ccccc2)nc2ccccc21	2	11	0	1	-9	0	nt
c1ccc(CNc2nc(-c3ccccc3)nc3ccccc23)cc1	-7	-12	0	-2	nt	1	nt
COC(=O)c1ccc2nc(Nc3nc4ccc(F)cc4s3)sc2c1	-12	-7	0	2	-89	48*	54*
COC(=O)c1sc(NC(=O)CSc2nc3cccnc3n2C2CCCCC2)nc1C	2	-5	0	-1	7	0	nt
CCCCNC(=O)c1ccc(N2CCOCC2)c(NS(=O)(=O)c2ccc(OC)cc2)c1	-5	0	0	-3	-2	3	nt
Cc1ccc(-n2nc3ccc(NC(=O)c4cccc([N+](=O)[O-])c4C)cc3n2)cc1	3	1	0	0	2	26*	0
O=C(OCC(=O)N1CCCc2ccccc21)c1cc(Cl)ccc1O	-9	2	0	1	nt	24*	-5
Cc1cc(C)c(NC(=O)CSc2nc(COc3ccccc3)nc3ccccc23)c(C)c1	-26	-15	0	0	-8	55*	47*	RORg counter=>40
CC(=O)c1cc(-c2cc(C(=O)O)cc([N+](=O)[O-])c2)c(=O)n2c1CCC2	nt	nt	nt	nt	nt	-14	nt
CCOc1ccc(-n2cc(C(=O)Nc3cccc(C)n3)c3cc(OC)c(OC)cc3c2=O)cc1	-13	-24	-1	1	nt	35*	12
Cc1ccc(S(=O)(=O)N(C)c2ccc(OCC(=O)Nc3nc4c(ccc5ccccc54)s3)cc2)cc1	10	-8	1	-2	-77	24*	27*
O=C(Nc1ccc(Cl)cn1)c1cc2c(s1)-c1ccccc1OC2	-4	11	0	0	13	30*	7
SMILES	EBNA-1 inhibitor	ZTA DNA inh	aDG glyco up	PG9 Ab binder	NCF1 inh	Rev-erbA mod	NR1D1 mod conf	others
CCCN1C(=O)c2cccc3c(N4CCCCC4)ccc(c23)C1=O	-1	-4	2	0	-14	96*	97*	RORg counter=>40
CCN(CC)S(=O)(=O)c1ccc(C(=O)Nc2ccc(C(F)(F)F)n(C)c2=O)cc1	-3	12	0	0	nt	4	nt
O=C(c1ccco1)N1CCC(Oc2cccnc2)CC1	nt	nt	nt	nt	nt	-4	nt
COC(=O)[C@H](C(C)C)N1CCc2nnn(CC3CCCCC3)c2-c2ccccc2S1(=O)=O	nt	nt	nt	nt	nt	1	nt
COC(=O)C1CN(Cc2cn(Cc3ccc(C)cc3)nn2)CCS(=O)(=O)N1Cc1ccc(Cl)cc1 (stereo not given)	nt	nt	nt	nt	nt	0	nt
COc1ccc(CC(=O)Nc2ccc(-c3cn4ccc(C)cc4n3)cc2)cc1	6	-2	2	3	0	16*	11
O=C(NCc1ccco1)c1ccc(Cn2c(=O)c3sccc3n(Cc3cccc(F)c3)c2=O)cc1	7	5	0	-1	-16	34*	37*	RORg counter=>40
CCOC(=O)c1nnn2c1nc(Nc1cccc(C(F)(F)F)c1)c1ccccc12	3	10	0	-2	-10	49*	38*	RORg counter=>40
COc1ccc(/C=C2/SC(=O)N(CC(=O)Nc3cc(C)on3)C2=O)cc1OC	8	4	0	-5	-7	49*	27*
COc1ccc(C(=O)CN2C(=O)NC3(CCCc4ccccc43)C2=O)c(OC)c1 (stereo not given)	0	3	0	2	nt	23*	10
CN[C@H]1C[C@H]2c3[nH]c4cccc(-c5cccc(F)c5)c4c3CCN2C(=O)[C@H]1[C@H](C)O	nt	nt	nt	nt	nt	8	nt
COC(=O)[C@]12C[C@H](CC(=O)N3CCN(C(=O)C4CC4)CC3)C(=O)N(Cc3ccco3)C1=C[C@H](C(C)C)O[C@@H]2C1CC1	nt	nt	nt	nt	nt	-1	nt
NC(=O)C1(N2CCCCC2)CCN(C(=S)Nc2ccc(F)c(Cl)c2)CC1	-12	-18	0	-2	nt	13*	-6
COCCCNC(=O)C1CCN(S(=O)(=O)c2ccc3[nH]c(=O)oc3c2)CC1	nt	nt	nt	nt	nt	-3	nt
Cn1c(=O)c2c(nc(Br)n2CC(=O)c2cccs2)n(C)c1=O	0	17	0	2	2	0	nt
COc1ccccc1CNc1nc2cc(-c3sccc3C)sc2c(=O)n1C	nt	nt	0	1	nt	29*	20*
CCN1Cc2nnn(Cc3ccc(C)cc3)c2-c2ccccc2S1(=O)=O	nt	nt	nt	nt	nt	6	nt
CN1CCc2c(sc(NC(=O)CS(=O)(=O)c3ccccc3)c2C(N)=O)C1	0	7	0	-2	nt	6	nt

Source: PubChem BioAssay
